KCNH2 WT inh: blocks the wildtype human KCNH2 potassium channel. activity change, % at 1.84 µM. AID 720551. actives 0.37% (n = 340,000). U2OS, BacMam KCNH2, thallium flux FluxOr; active compounds read low;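 active means maximum activity change below -70%; inconclusive means maximum activity change between -70% and -50%; inactive means maximum activity change above -50%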; further: on the % scale 0 is the no-effect control and ±100 the full control effect
Target sequence (Q12809 whole entry, looked up): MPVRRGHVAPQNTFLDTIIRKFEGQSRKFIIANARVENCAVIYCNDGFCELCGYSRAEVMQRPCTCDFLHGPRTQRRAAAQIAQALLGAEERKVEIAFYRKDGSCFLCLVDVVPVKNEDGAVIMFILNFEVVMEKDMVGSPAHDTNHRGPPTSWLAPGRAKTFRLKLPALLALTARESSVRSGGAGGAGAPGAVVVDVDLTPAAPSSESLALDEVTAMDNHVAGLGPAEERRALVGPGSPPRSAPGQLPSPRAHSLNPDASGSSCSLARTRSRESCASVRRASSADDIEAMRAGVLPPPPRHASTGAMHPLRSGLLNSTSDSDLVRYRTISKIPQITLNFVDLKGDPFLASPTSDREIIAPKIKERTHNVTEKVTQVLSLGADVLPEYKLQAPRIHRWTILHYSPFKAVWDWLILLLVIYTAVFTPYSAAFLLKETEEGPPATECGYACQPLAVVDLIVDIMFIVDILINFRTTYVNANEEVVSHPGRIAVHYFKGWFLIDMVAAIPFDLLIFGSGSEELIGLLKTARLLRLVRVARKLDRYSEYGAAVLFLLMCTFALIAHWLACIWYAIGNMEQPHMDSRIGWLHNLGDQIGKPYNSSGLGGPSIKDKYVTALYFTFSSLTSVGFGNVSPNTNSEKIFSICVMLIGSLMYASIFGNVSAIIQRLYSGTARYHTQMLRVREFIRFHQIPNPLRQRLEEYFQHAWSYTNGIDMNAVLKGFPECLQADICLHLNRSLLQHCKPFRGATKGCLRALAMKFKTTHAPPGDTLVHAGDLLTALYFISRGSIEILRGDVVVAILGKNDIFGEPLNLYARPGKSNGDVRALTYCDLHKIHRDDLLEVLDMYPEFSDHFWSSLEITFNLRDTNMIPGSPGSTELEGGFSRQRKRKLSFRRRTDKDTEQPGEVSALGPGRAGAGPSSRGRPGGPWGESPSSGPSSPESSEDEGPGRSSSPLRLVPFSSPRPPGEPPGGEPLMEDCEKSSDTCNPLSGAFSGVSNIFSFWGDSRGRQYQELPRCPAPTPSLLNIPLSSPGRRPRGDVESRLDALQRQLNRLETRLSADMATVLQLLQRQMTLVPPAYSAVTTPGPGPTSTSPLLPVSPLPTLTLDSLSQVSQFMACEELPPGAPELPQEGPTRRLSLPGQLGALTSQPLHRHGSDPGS
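U2OS cells were transduced with wild-type KCNH2 virus (2.03 x 10^8 / mL) for 4 h at room temperature, then cultured overnight at 37 C. Thallium flux was read with FluxOr dye. Rate constants were normalized to DMSO controls.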
BCR signal inh: blocks chronic active B-cell receptor signaling | ABC-DLBCL IkBa-CBG/CBR reporter, luminescence ratio, 4 h | Potency, µM (titrated, usually from 46.1 µM), without a hit: top-dose activity change, negative = inhibition, hits mostly inhibitors | actives 0.05% (n = 340,000) | AID 493014; active means well fitted inhibition curve with a large enough effect in the signal ratio, with a control signal flat, not every such curve was filed as active; inconclusive means small, poorly fitted or top-dose-only effect, or effect the other way, or a change in a side signal; the % refers to the signal ratio;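 further: potency means the concentration at half of the fitted maximal effect; plate controls were basal doxycycline-induced cells for no effect and cells given 10 µM MG132 for full effect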
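TMD8 ABC-DLBCL cells carrying doxycycline-inducible green luciferase fused to IkappaBalpha plus unfused red luciferase were exposed to compounds (up to 46 uM) for 4 hrs at 37C. Activity came from the overlap-corrected green/red luminescence ratio.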
ClpP mod: qHTS Assay for Activators of ClpP. ATP-dependent Clp protease proteolytic subunit (Bacillus subtilis (strain 168)), P80244. purified B. subtilis ClpP, FRET peptide cleavage, 20 min. Potency, µM (doses to about 57.5 µM), without a hit: top-dose activity change, negative = active. actives 1.9% (n = 340,000); active means well fitted falling curve with a large enough effect; inconclusive means small, poorly fitted or top-dose-only effect; inactive means no such curve, though single readings can be large or run the other way; further: potency means the concentration at half of the fitted maximal effect; the source files actives as falling curves though it sought activators and does not explain the sign; nearly all actives have a fitted effect of over 65% in size
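ClpP 10 microg/mL final, pH 8 Tris/KCl buffer with BSA, glycerol, Tween-20; compound pinned in; FRET-FV substrate; RT 20 min; Ex320/Em430; ΔFRET vs ADEP 5.8 microM, DMSO, no enzyme.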
ALOX12 inh: blocks human arachidonate 12S-lipoxygenase. purified 12hLO, xylenol orange hydroperoxide absorbance. Potency, µM (titrated, usually from 108 µM), for the others: at the highest dose activity change, negative = inhibition, actives largely listed as inhibitors. actives 1.1% (n = 580,000); active means well fitted inhibition curve with a large enough effect; inconclusive means small, poorly fitted or top-dose-only effect, or another doubt; inactive means no such curve, though single readings can be large or run the other way; further: potency means the concentration at half of the fitted maximal effect; on the % scale 0 is the no-effect control and ±100 the full control effect
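Hydroperoxide product was detected by ferrous iron/xylenol orange as the 573 to 405 nm absorbance ratio. Arachidonic acid at 40 uM (final) was turned over for 30 min at room temperature by 150 nM human 12hLO, pH 7.0 Hepes buffer, after 15 min compound preincubation.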
LDHA block: inhibitors of human lactate dehydrogenase A; actives 0.15% (n = 480,000); P00338; activity change, % (values are at about 110 or 230 µM); AID 1347041; purified LDHA, NADH/diaphorase-resazurin fluorescence; active compounds read low; in the data active means activity change below about -30%; inconclusive means mostly about -25% to -30%;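 further: plate controls were DMSO wells for no effect and wells without enzyme for full effect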
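Human LDH5 (2 nM) was incubated with 0.06 mM NADH and 0.2 mM pyruvate for 5 min at room temperature in Tris pH 7.4. Remaining NADH was coupled through diaphorase/resazurin, and resorufin fluorescence was read at 0 and 20 min.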
KCNH2 3.1 inh: inhibitors of human KCNH2 3.1 potassium channel isoform | actives 0.95% (n = 340,000) | U2OS KCNH2 3.1, thallium flux FluxOr; active compounds read low | activity change, % (tested at about 1.8 µM);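 active means maximum activity change below -70%; inconclusive means maximum activity change from -70% to -50%; inactive means maximum activity change above -50%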;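 further: thallium influx rate constant from kinetic fluorescence after stimulation buffer; on the % scale 0 is the no-effect control and ±100 the full control effect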
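Measured as rate of thallium-driven FluxOr signal in transduced U2OS cells carrying the 3.1 channel, read kinetically for 2 min upon stimulation; values are rate constants scaled to DMSO control wells.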
The depositor's hits bear a star; ? = inconclusive; / = no result given; ! = a repeat was not active; [ ] = dose if it differs, or a comment. Shown are actives, neighbours in structure and some others; about 3% of the full set was active somewhere.

SMILES | KCNH2 WT inh | BCR signal inh | ClpP mod | ALOX12 inh | LDHA block | KCNH2 3.1 inh
N#C/C(=C\c1ccccn1)c1nc2ccccc2s1 | -12.5 | -2.8% | / | 31.6µM* | 0.7 | -40.7
CCCOc1ccc(C(F)(F)F)cc1N | / | / | / | ? | -2.3 | /
CC1CCCN(C(=S)SCC(=O)c2cc(Br)cc(Br)c2O)C1 (stereo not given) | -13.2 | 1.0% | / | 6.31µM* | 13.7 | 11.3
Cc1ccccc1CC(=O)N1CCC2(CC1)NC(=O)N(c1cccc(F)c1)N2 | / | / | / | 2.82µM* | / | /
Cc1cccc(N2CCN(C(C(=O)O)c3cn(C)c4cc(C(=O)O)ccc34)CC2)c1C (stereo not given) | / | / | / | ? | -0.4 | /
O=C(Cc1ccc(Cl)cc1)N[C@H]1[C@H](O)[C@H](O)C[C@@H]1c1cccnc1 | / | / | / | 46.4%[176 µM] | / | /
COc1ccc(-c2cc(=O)oc3cc(OCC(=O)N4CCOCC4)ccc23)cc1 | 11.5 | -4.0% | / | -20.4% | -7.3 | 6.7
O=c1[nH]c(=S)[nH]c2nc[nH]c12 | / | / | -4.2% | / | -7.4 | /
O=C(NC(=S)Nc1ccccc1N1CCOCC1)c1ccc(-c2cccc(Cl)c2)o1 | -7.2 | -8.9% | 11.0% | 39.8µM* | -4.1 | 8.9
Cc1ccc(C(c2nnnn2Cc2ccccc2)N2CCN(Cc3ccncc3)CC2)cc1 (stereo not given) | / | / | 2.2% | / | -1.5 | /
O=C(O)c1cccc(NC(=S)NC(=O)c2ccc3ccccc3c2)c1 | 1.9 | ? | 30.8% | ? | 1.0 | 12.6
C=C(C)COc1ccc(-c2nc(N)ncc2Oc2ccc(OC)cc2)c(O)c1 | -11.8 | ? | 25.1µM* | ? | 4.6 | -9.0
COCCC(=O)N1CCC(Oc2ccc(C(=O)NCCCC3CCCC3)cc2)CC1 | -2.6 | 3.6% | 31.6µM* | 12.3% | -2.5 | -4.3
O=C(OCC12CC3CC(CC(C3)C1)C2)c1ccc(NCc2cc(O)ccc2O)cc1 | -6.8 | / | -3.3% | 15.8µM* | 17.8 | -15.7
COC(=O)c1c(NC(=O)COC(=O)c2ccc(C)s2)sc2c1CCCCC2 | -7.8 | 1.6% | -1.6% | -4.4% | -4.2 | 1.0
CCCCNC(=O)CCC(=O)Nc1ccc2nc(N3CCN(C)CC3)cc(C)c2c1 | 0.4 | 0.3% | 4.4% | -4.9% | -11.1 | -3.3
CCN(C=NC1=NN(c2cccc(C(F)(F)F)c2)CC1)CC | 6.6 | 2.1% | -2.8% | ? | 0.5 | -0.5
Cc1cc2ccccc2c(=O)n1CC(=O)NCC1COc2ccccc2O1 (stereo not given) | 6.3 | 5.4% | 25.1µM* | 0.0% | -1.4 | 3.2
COc1ccc(-n2c(=S)[nH]c3ccccc3c2=S)cc1 | -23.3 | -5.3% | -3.2% | -1.9% | -0.6 | 8.6
COc1ccc(OCc2ccc(-c3nc(C#N)c(NCc4ccccc4)o3)o2)cc1 | / | / | 11.2µM* | -10.5% | -7.4 | /
Cc1ccc(NC(=O)CS(=O)CC(=O)NCC2OCCc3ccccc32)c(C)c1 (stereo not given) | 2.2 | 1.0% | -2.7% | 3.0% | -6.6 | -7.6
Cc1cccc(CN2C(=O)NC(c3ccccc3)(c3ccccc3)C2=O)c1 | 4.1 | 0.5% | -3.5% | -4.3% | 1.0 | -89.2*
CCOC(=O)CCc1c(C)c2ccc(OCC)c(C)c2oc1=O | -6.5 | 9.2% | 31.6µM* | 12.1% | -1.7 | -0.9
CN(CC(=O)Nc1ccc(F)c(F)c1F)C(=O)CCc1nc2sc3c(c2c(=O)[nH]1)CCCC3 | -0.3 | 5.5% | / | 17.8µM* | -2.6 | 3.4
CCOc1ccc(-c2[nH]ncc2-c2ccc(Br)cc2)c(O)c1 | / | / | / | 28.2µM* | 5.6 | /
SMILES | KCNH2 WT inh | BCR signal inh | ClpP mod | ALOX12 inh | LDHA block | KCNH2 3.1 inh
COc1cccc(OC)c1C(=O)Nc1nnc(-c2cccs2)s1 | -1.4 | 10.7% | -25.4% | -11.7% | -2.5 | -14.7
N#C/C(=C\c1cn(Cc2ccc(C#N)cc2)c2ccccc12)C(=O)NCc1cccs1 | -26.3 | 0.4% | 3.1% | 0.5% | -3.3 | -85.8*
Cn1c(N)c(S(=O)(=O)c2ccc(Br)cc2)c2nc3ccccc3nc21 | -3.4 | ? | 14.1µM* | -23.4% | 8.8 | 10.2
Cc1cc(C)c(S(=O)(=O)Nc2ccc(-c3cn4ccccc4n3)cc2)c(C)c1 | 12.3 | 4.2% | ? | 22.7% | 0.1 | -22.9
COc1cccc(C(=O)COc2ccc(F)cc2Cl)c1 | / | / | / | 19.1% | 11.5 | /
CCNS(=O)(=O)c1ccc(Br)c(OC)c1 | -29.3 | 6.5% | 0.2% | -15.1% | 2.7 | -92.8*
CCCCn1c(=O)c(-c2ccccc2)c(O)c2ccccc21 | 7.5 | 0.7% | -25.6% | 0.0% | -2.1 | -1.6
CN1CCc2c1nc1ccccc1c2NC(=O)CN1CCCC1 | 10.6 | -2.0% | / | 5.6% | -21.6 | 7.7
COc1cc(/C=N\Nc2nc3ccccc3[nH]2)cc(OC)c1OC | 11.6 | ? | -7.2% | 0.0% | -7.6 | -2.1
Cc1ccc(NC(=O)CN(C)C(=O)C(c2ccccc2)c2ccccc2)cc1 | -5.1 | -4.9% | 1.5% | 195.6% | -2.2 | -8.1
CC1=CC(c2ccc(Cl)cc2)n2nc(NS(=O)(=O)c3ccc(C)cc3)nc2N1 (stereo not given) | 3.9 | -1.2% | 22.4µM* | ? | 0.1 | -2.3
O=C(COC(=O)c1ccc2ccccc2n1)Nc1ccc(F)cc1 | / | / | / | ? | 4.3 | /
Cc1ccccc1CN1C(=O)C(C)Sc2ccc(-c3ccco3)cc21 (stereo not given) | / | / | -7.2% | 15.8µM* | -4.6 | /
O=C(O)c1ccc(NC(=S)NC(=O)c2ccc3ccccc3c2)cc1 | 3.4 | ? | 26.3% | ? | -9.7 | -10.6
Cc1ccc(-n2ncc3c(NCc4cccnc4)ncnc32)cc1C | 5.4 | 5.9% | 3.4% | 8.1% | -1.5 | -6.6
O=C(NC1CCCCC1)c1cc(Cl)ccc1[N+](=O)[O-] | -8.5 | 5.2% | 28.2µM* | 13.3% | -2.0 | 0.0
COc1cc([N+](=O)[O-])c(OC)cc1SCc1n[nH]c(=S)n1-c1ccc(C)cc1 | 3.2 | ? | 1.3% | -11.8% | -4.9 | -10.1
Cc1ccc2c(c1)C1(CC(=O)Nc3c1cnn3-c1ccc(C(F)(F)F)cc1)C(=O)N2 (stereo not given) | / | / | / | ? | 2.8 | /
Clc1ccc2c(SCC3CO3)c3ccccc3nc2c1 (stereo not given) | 17.0 | / | 31.6µM* | -24.5% | -6.5 | /
CCOc1ccccc1NC(=O)CC1CCCN(c2cnn(CC3CC3)c(=O)c2)C1 (stereo not given) | / | / | / | 7.0% | / | /
COc1nc(-c2ccccc2)cc(C(F)(F)F)n1 | -8.7 | / | 1.0% | 1.3% | 0.9 | -2.2
COc1ccccc1NC(=O)Cc1nc(CCl)cs1 | -2.6 | -9.0% | 1.1% | 39.8µM* | 1.5 | 1.4
CC(=O)c1ccc(NC(=O)COC(=O)c2cc(C)nc3ccccc23)cc1 | / | / | / | ? | -3.5 | /

Screens deposited in PubChem BioAssay by National Center for Advancing Translational Sciences (NCATS).
